CDC25B-CDK2 inh: human CDC25B-CDK2/CyclinA binding inhibition; P30305+P24941; HTRF CDC25B-CDK2/CyclinA binding, anti-His/anti-Flag; stronger effect = higher value; z-score (no concentration beside the values); 0.72% of 94,000 active; in the data active = z-score above about 3.2
TAR Tat displ: HIV-1 TAR-Tat binding disruption. HIV-1 TAR RNA, Tat peptide displacement FRET; stronger effect = higher value. z-score (concentration not given with the values). 0.6% of 100,000 active. AID 1259389; active = z-score of 3 or more in at least 2 runs
Starred values were filed as active, the others as inactive. Most compounds without a hit are left out; they make up all but 0.93% or so of the library.

Results for C=CCN(C(=O)CSc1nncn2c1cc1occc12)c1ccccc1 ?
TAR Tat displ: 1.4

How did CCN(CC)CCCNC(=O)Cn1ncc2c([nH]c3ccccc32)c1=O do in these assays?
TAR Tat displ: 3.3

How did Cc1cc(-c2ccc(=O)[nH]n2)cc(S(=O)(=O)N2CCC(Cc3ccccc3)CC2)c1C do in these assays?
TAR Tat displ: 8.8*

What do the screens show for `COc1ccc(-n2c(=O)[nH]c(=O)c3sc(N)nc32)cc1`?
CDC25B-CDK2 inh: 0.15; TAR Tat displ: 7.3*

Results for COc1ccc(-c2nc(SCc3cc(=O)c4cccc(Cl)c4[nH]3)n[nH]2)cc1 ?
TAR Tat displ: 6.8*

How did CCOC(=O)N1CCN(c2ccc([N+](=O)[O-])s2)CC1 do in these assays?
TAR Tat displ: 5.2*

How did CCN1CCN(c2nnc(-n3cccc3CNc3ccc4c(c3)OCO4)s2)CC1 do in these assays?
TAR Tat displ: 0.38

How did CC(=O)N1N=C(c2cc(C)nc3ccccc23)OC1c1cccs1 (stereo unspecified) do in these assays?
TAR Tat displ: 3.8*

How did COc1ccccc1C1CC(=O)N2CN(Cc3ccco3)CSC2=C1C#N (stereo unspecified) do in these assays?
CDC25B-CDK2 inh: 2.4; TAR Tat displ: -0.77

What do the screens show for `N#CC1=C2SCN(c3cccc(Cl)c3)CN2C(=O)CC1c1ccc(F)cc1` (stereo unspecified)?
CDC25B-CDK2 inh: 7.4*; TAR Tat displ: -0.98

What do the screens show for `O=c1cc(CSc2nnc(-c3cccs3)o2)nc2sc(C3CCCCC3)nn12`?
CDC25B-CDK2 inh: -2; TAR Tat displ: 0.32

Results for Cc1c(CCNS(=O)(=O)c2cccs2)sc2nc(-c3ccc(Cl)cc3)nn12 ?
TAR Tat displ: 1

Results for CN(C(=O)CSc1nc(-c2ccccc2)nc2cc(=O)[nH]n12)c1ccccc1 ?
TAR Tat displ: 1.6

How did COc1cc(-c2oc3cc(O)cc(O)c3c(=O)c2O)ccc1O do in these assays?
TAR Tat displ: 1.8

What do the screens show for `CCOc1c(C(=O)OC)sc2ccc(N)cc12`?
CDC25B-CDK2 inh: 7.7*; TAR Tat displ: -1.9

What do the screens show for `COC(=O)c1cc(NC(=O)c2ccc3ccccc3c2)cc(C(=O)OC)c1`?
CDC25B-CDK2 inh: -2

How did CCn1nnc(NCc2ccc(OCc3ccc(Cl)cc3)c(OC)c2)n1 do in these assays?
TAR Tat displ: 0.66

How did O=C(O)CCSc1cccc2cccc(C(=O)O)c12 do in these assays?
CDC25B-CDK2 inh: 11*

How did COC(=O)NC1c2ccccc2Oc2ccccc21 do in these assays?
CDC25B-CDK2 inh: -0.47; TAR Tat displ: 0.32

What do the screens show for `Cc1noc(/C=C/c2ccco2)c1S(=O)(=O)N1CCCC(C(=O)N2CCCCC2)C1` (stereo unspecified)?
TAR Tat displ: 1.4

What do the screens show for `Cc1ccc(N2CSC3=C(C#N)C(c4cccs4)CC(=O)N3C2)cc1C` (stereo unspecified)?
CDC25B-CDK2 inh: 6.2*; TAR Tat displ: -1.5

What do the screens show for `COCCN[C@H]1CS(=O)(=O)C[C@@H]1S(=O)(=O)c1ccc(F)c(C)c1`?
CDC25B-CDK2 inh: -0.36; TAR Tat displ: 1.5

What do the screens show for `CCOC(=O)c1cc(-c2ccc(S(=O)(=O)N(CC)CC)s2)on1`?
TAR Tat displ: 0.01

How did CC1CCN(c2cc3c(cc2F)c(=O)c(S(=O)(=O)c2cccc(Cl)c2)cn3C)CC1 do in these assays?
TAR Tat displ: 1

What do the screens show for `COc1ccc(-c2nc(=S)c3c(n2CCCN(C)C)CC(C)(C)OC3)cc1`?
CDC25B-CDK2 inh: -0.77; TAR Tat displ: -0.47

Results for O=C(Cn1ncc2c([nH]c3ccccc32)c1=O)N(Cc1ccco1)C1CCCCC1 ?
TAR Tat displ: -0.54

Results for COc1cc(NC(c2ccccc2)c2nnc(-c3ccccc3F)o2)cc(OC)c1 (stereo unspecified) ?
CDC25B-CDK2 inh: -0.51; TAR Tat displ: 0.14

What do the screens show for `O=C(O)c1cc(N2C(=O)C3CCCCC3C2=O)ccc1Cl` (stereo unspecified)?
TAR Tat displ: 1

How did O=C(O)CCSc1ncnc2c1sc1cccc(F)c12 do in these assays?
CDC25B-CDK2 inh: -0.58; TAR Tat displ: 5.4*

Results for COc1ccccc1C1CC(=O)N2CN(C3CCCCC3)CSC2=C1C#N (stereo unspecified) ?
CDC25B-CDK2 inh: 2.5; TAR Tat displ: -0.27

How did O=C(CSc1nc2ccncc2[nH]1)Nc1ccc(Cl)cc1F do in these assays?
CDC25B-CDK2 inh: 0.47; TAR Tat displ: 1

How did Cc1cccc(C(=O)N2c3ncnn3C3(CCCCC3)[C@@H]3CCCC[C@@H]32)c1 do in these assays?
CDC25B-CDK2 inh: 0.37; TAR Tat displ: 9.2*

Results for CCOc1ccc(C2CC(=O)N3CN(c4ccc(CCO)cc4)CSC3=C2C#N)cc1 (stereo unspecified) ?
CDC25B-CDK2 inh: 7.2*; TAR Tat displ: -1.6

Results for CCOC(=O)N1CCC(Nc2c(N3CCC(C)CC3)c(=O)c2=O)CC1 ?
CDC25B-CDK2 inh: -0.34; TAR Tat displ: 0.57

Screening results from PubChem.
